Source: the supplement of paper PMC10127200
Counter-ions that a name gives are not always drawn.

Key:
Experiment in all cases: Euclidean distance of Cell Painting phenotypic profile (signed KS, 77 features) to DMSO centroid (dimensionless distance); 5 or 10 uM (library dependent); higher = stronger phenotypic change vs DMSO (phenoactivity)
Details in all cases: 48 h
786-O = tested on: 786-O
In short: (§1)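 Five cancer lines, together with a healthy fibroblast line, received library compounds for 48 h at a library-dependent 10 or 5 uM and 0.1% DMSO final. Harmony then derived 77 features from confocal 20X images (9 fields/well) of the stained cells, scoring each as a signed Kolmogorov-Smirnov statistic against same-plate vehicle wells. After plate-position correction, correlation weighting and replicate averaging at the top dose, phenoactivity was taken as each profile's Euclidean distance to the median vehicle profile.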

A549 = tested on: A549
In short: as §1

DU145 = tested on: DU145
In short: as §1

FB = tested on: FB
In short: as §1

HEPG2 = tested on: HEPG2
In short: as §1

OVCAR4 = tested on: OVCAR4
In short: as §1

Row | SMILES | Euclidean distance (786-O) | Euclidean distance (A549) | Euclidean distance (DU145) | Euclidean distance (FB) | Euclidean distance (HEPG2) | Euclidean distance (OVCAR4)
1 | CC(C)(OCc1nn(Cc2ccccc2)c2ccccc12)C(=O)O [Bindarit] | 0.377 | 0.614 | 0.791 | 0.934 | 0.939 | 0.825
2 | CC1(C)S[C@@H]2[C@H](NC(=O)[C@H](N)c3ccccc3)C(=O)N2[C@H]1C(=O)O [Ampicillin sodium] | 1.18 | 0.444 | 1.06 | 0.59 | 0.55 | 1.15
3 | C[C@H]1NCc2cc(-c3ccc4c(=O)c(C(=O)O)cn(C5CC5)c4c3OC(F)F)ccc21 [Garenoxacin] | 0.629 | 0.876 | 0.678 | 1.54 | 0.463 | 1.08
4 | N=C(N)NC(=O)c1nc(Cl)c(N)nc1N [Amiloride HCl] | 1.05 | 0.988 | 0.844 | 0.922 | 1.33 | 0.94
5 | O=C(O)C1=CO[C@@H](O[C@@H]2O[C@H](CO)[C@@H](O)[C@H](O)[C@H]2O)[C@@H]2C(CO)=CC[C@H]12 [Geniposidic acid] | 0.817 | 0.758 | 0.684 | 0.819 | 0.985 | 0.756
6 | CC(C)N1CCN(c2ccc(OCC3COC(Cn4cncn4)(c4ccc(Cl)cc4Cl)O3)cc2)CC1 (centres undefined) [Terconazole] | 1.82 | 2.07 | 1.88 | 1.04 | 0.664 | 1.06
7 | CC1=C(C(=O)OC2CCCCC2)C(c2ccc([N+](=O)[O-])cc2)C2=C(CC(C)(C)CC2=O)N1 (centres undefined) | 2.98 | 3.4 | 1.52 | 2.71 | 2.03 | 2.99
8 | CCC(C)n1ncn(-c2ccc(N3CCN(c4ccc(OCC5COC(Cn6cncn6)(c6ccc(Cl)cc6Cl)O5)cc4)CC3)cc2)c1=O (centres undefined) [Itraconazole] | 4.09 | 2.48 | 1.52 | 1.53 | 1.02 | 1
9 | CNC(=O)c1cccc(-c2ccc3c(N4CCOC[C@@H]4C)nc(N4CCOC[C@@H]4C)nc3n2)c1 | 4 | 3.14 | 2.52 | 4.98 | 4.09 | 4.15
10 | CN(C)Cc1c(C(=O)NCCOc2ccc(C(=O)NO)cc2)oc2ccccc12 | 2.9 | 4.31 | 3.96 | 3.8 | 4.14 | 3.47
11 | CCOC(=O)[C@H](CCc1ccccc1)N[C@@H](C)C(=O)N(CC(=O)O)C1Cc2ccccc2C1 [Delapril Hydrochloride] | 1 | 1.15 | 0.898 | 1 | 0.353 | 1.06
12 | C[C@H](CS)C(=O)N1CCC[C@H]1C(=O)O [Captopril] | 1.01 | 1.13 | 0.669 | 0.971 | 2.08 | 0.714
13 | O=C(O)C1CSCN1 (centres undefined) [Timonacic] | 1.39 | 0.753 | 0.835 | 0.853 | 0.578 | 1.18
14 | Cc1c(O)c(=O)ccn1C [Deferiprone] | 1.58 | 0.809 | 1.07 | 1.18 | 0.561 | 0.947
15 | CC(C)NC[C@@H](C(=O)N1CCN(c2ncnc3c2[C@H](C)C[C@H]3O)CC1)c1ccc(Cl)cc1 | 2.01 | 1.92 | 1.44 | 2.24 | 1.1 | 1.13
16 | CC(C)OC(=O)C(C(=O)OC(C)C)=C1SC=CS1 [Malotilate] | 1.94 | 1.09 | 0.92 | 1.39 | 1.08 | 1.29
17 | CCc1ccc(OCc2ccccc2C(=O)Nc2ccc3nc(C)cc(N)c3c2)cc1 | 4.35 | 4.14 | 3.63 | 5.25 | 5.11 | 4.53
18 | COc1cc(OC2CCN(C)CC2)ccc1Nc1ncc2c(n1)n(C1CCCC1)c(=O)n2C | 1.53 | 2.28 | 1.39 | 2.84 | 1.78 | 1.83
19 | N#CCC1(n2cc(-c3ncnc4[nH]ccc34)cn2)CN(C2CCN(C(=O)c3ccnc(C(F)(F)F)c3F)CC2)C1 | 1.27 | 1.05 | 1.46 | 1.34 | 0.742 | 1.05
20 | O=C(Nc1cccc(C2=NCCN2)c1)Nc1cccc(C2=NCCN2)c1 [Imidocarb dipropionate] | 1.26 | 1.66 | 1.76 | 1.4 | 1.23 | 1.75
21 | CC(C)(C)[C@H]1CC[C@H](CC2=C(O)C(=O)c3ccccc3C2=O)CC1 [Buparvaquone] | 1.16 | 1.1 | 1.17 | 0.844 | 0.483 | 1.44
22 | O=C(O)Cn1nnc(-c2cc(N3CCC(Oc4cc(F)ccc4Br)CC3)no2)n1 | 0.964 | 1.38 | 0.83 | 0.907 | 2.08 | 0.751
23 | COc1ccnc(C[S+]([O-])c2nc3cc(-n4cccc4)ccc3[nH]2)c1C (centres undefined) [Ilaprazole sodium] | 1.23 | 0.928 | 0.81 | 0.764 | 0.518 | 1.26
24 | Nc1ncnc2n[nH]c(Nc3ccc(F)cc3)c12 | 0.861 | 2.17 | 1.25 | 1.67 | 0.599 | 1.4
